Data on six substances can be found in ChEMBL document CHEMBL1201862, “PubChem BioAssay data set” (2004).

The whole screen tested about 41,000 sequences, of which about 2,700 (6.6%) were called active. Rule as the data show it: active = GI50 up to about 1.1 µM and inactive = higher. Only a sample is shown. Entries with a potency or affinity are not part of this list.

The experiment has as its system BT-549.
As usually defined, the GI50 is the concentration at which growth is held to half of that of the control. High values mean lower sensitivity of the cells, low ones greater sensitivity of the cells. “[Bis(aminomethyl)tetramethylenesilane]dichloropaltinum(II), CHEMBL2146205” returned a concentration for 50% growth inhibition (GI50) of 8.85 µM.
On to “[Bis(aminomethyl)pentamethylenesilane]tetrachloropaltinum(IV), CHEMBL2146204”, for which the concentration for 50% growth inhibition (GI50) was 5.71 µM.
Substance CISPLATIN, CHEMBL11359 registered a GI50 of 3.73 µM.
To “[Bis(aminomethyl)dimethylsilane]tetrachloroplatinum(IV), CHEMBL2146190” belongs 16.4 µM.
The same measure for “[Bis(aminomethyl)tetramethylenesilane]tetrachloropaltinum(IV), CHEMBL2146189”: 4.99 µM.
The same measure for “[Bis(aminomethyl)pentamethylenesilane]dichloropaltinum(II), CHEMBL2146202”: 16.6 µM.
